PubChem BioAssay AID1159580 (chemical genetic matrix, 2015)
“And” between values parts separate entries of the source, which are not always exact repeats. Equal entries are not always repeated. Out of some 5,500 compounds screened, about 2,000 (36%) were called active. Not shown: some 18% with an inconclusive outcome. No stated cut-off is given here; in the data, active means normalized growth mostly below about 0.91 (no sharp cut-off); inconclusive means no clear call, values can overlap the other calls; inactive means mostly above about 0.92. This is one part of the list.

Experiment: chemical genetic growth profiling, strain panel (AID 1159580);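 further: tested at 20 µM; growth read once vehicle control cultures reached saturation at 30 °C; 1 = growth at the plate median or of vehicle wells; lower values mean less growth of the strain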
Details: S. cerevisiae deletion strains, growth OD

Measured: normalized growth

COC(=O)C1[C@H]2C[C@H]3c4[nH]c5ccccc5c4CCN3C[C@@H]2CC[C@@H]1O (some centres not stated)
inactive: locus YAL013W, strain DEP1, active compounds read low 1.02 | locus YAL021C, strain ccr4, active compounds read low 0.991 | locus YAL026C, strain drs2, active compounds read low 0.981 | locus YAL030W, strain snc1, active compounds read low 0.976 | locus YBL061C, strain skt5, active compounds read low 0.982 | locus YBR009C, strain hhf1, active compounds read low 0.978 | locus YBR021W, strain FUR4, active compounds read low 1.01 | locus YBR023C, strain chs3, active compounds read low 0.964 | locus YBR171W, strain sec66, active compounds read low 0.96 | locus YBR229C, strain ROT2, active compounds read low 1 | locus YBR231C, strain swc5, active compounds read low 0.965 | locus YBR279W, strain paf1, active compounds read low 0.962 | locus YCL011C, strain gbp2, active compounds read low 0.954 | locus YCL016C, strain dcc1, active compounds read low 0.973 | locus YCL029C, strain bik1, active compounds read low 1.03 | locus YCL061C, strain MRC1, active compounds read low 0.976 | locus YCL069W, strain vba3, active compounds read low 0.981 | locus YCR088W, strain abp1, active compounds read low 0.977 | locus YDL005C, strain med2, active compounds read low 0.971 | locus YDL035C, strain GPR1, active compounds read low 1.02 | locus YDL040C, strain nat1, active compounds read low 0.974 | locus YDL074C, strain BRE1, active compounds read low 1.05 | locus YDL101C, strain DUN1, active compounds read low 1.01 | locus YDL134C, strain PPH21, active compounds read low 1.02 | locus YDL185W, strain tfp1, active compounds read low 1.02 | locus YDL192W, strain arf1, active compounds read low 1.02 | locus YDR001C, strain nth1, active compounds read low 0.964 | locus YDR069C, strain doa4, active compounds read low 0.954 | locus YDR101C, strain arx1, active compounds read low 1.01 | locus YDR137W, strain rgp1, active compounds read low 0.945 | locus YDR150W, strain NUM1, active compounds read low 1.01 | locus YDR159W, strain sac3, active compounds read low 0.925 | locus YDR162C, strain NBP2, active compounds read low 1.01 | locus YDR195W, strain ref2 0.943 | locus YDR297W, strain sur2, active compounds read low 0.979 | locus YDR318W, strain mcm21, active compounds read low 1.03 | locus YDR334W, strain swr1, active compounds read low 0.946 | locus YDR335W, strain msn5, active compounds read low 0.97 | locus YDR388W, active compounds read low 1.02 | locus YDR392W, strain spt3, active compounds read low 1.01 | locus YDR502C, strain sam2, active compounds read low 1.01 | locus YEL003W, strain gim4, active compounds read low 0.97 | locus YEL037C, strain rad23, active compounds read low 0.979 | locus YEL061C, strain CIN8 (second series), active compounds read low 0.962 | locus YEL061C, strain CIN8, active compounds read low 1.01 | locus YER015W, strain faa2, active compounds read low 0.983 | locus YER016W, strain bim1, active compounds read low 0.982 | locus YER110C, active compounds read low 1.01 | locus YER111C, strain swi4, active compounds read low 0.986 | locus YER155C, strain BEM2 (second series), active compounds read low 0.945 | locus YER155C, strain BEM2, active compounds read low 1.01 | locus YER167W, strain BCK2, active compounds read low 1.01 | locus YFR010W, strain ubp6, active compounds read low 0.952 | locus YGL078C, strain dbp3, active compounds read low 1.01 | locus YGL086W, strain mad1, active compounds read low 1 | locus YGL167C, strain pmr1, active compounds read low 0.944 | locus YGL173C, strain kem1, active compounds read low 0.989 | locus YGL227W, strain vid30, active compounds read low 0.962 | locus YGL240W, strain doc1, active compounds read low 0.954 | locus YGL248W, strain PDE1, active compounds read low 1.01 | locus YGL253W, strain hxk2, active compounds read low 0.975 | locus YGR078C, strain PAC10, active compounds read low 1.03 | locus YGR135W, strain pre9, active compounds read low 1.01 | locus YGR229C, strain SMI1, active compounds read low 1.01 | locus YGR252W, strain gcn5, active compounds read low 0.976 | locus YHR013C, strain ard1, active compounds read low 0.979 | locus YHR027C, strain rpn1, active compounds read low 0.972 | locus YHR030C, strain SLT2, active compounds read low 1.02 | locus YHR079C, strain IRE1 (second series), active compounds read low 1.02 | locus YHR079C, strain IRE1, active compounds read low 1.02 | locus YHR094C, strain hxt1, active compounds read low 1.01 | locus YHR129C, strain ARP1, active compounds read low 0.999 | locus YHR142W, strain chs7, active compounds read low 0.983 | locus YHR200W, strain rpn10, active compounds read low 1.02 | locus YIL066C, strain RNR3, active compounds read low 1.02 | locus YIL073C, strain SPO22, active compounds read low 1.05 | locus YIL125W, strain kgd1, active compounds read low 1.01 | locus YIR030C, strain dcg1, active compounds read low 1.02 | locus YJL092W, strain hpr5, active compounds read low 0.982 | locus YJL095W, strain BCK1 (second series), active compounds read low 0.981 | locus YJL095W, strain BCK1, active compounds read low 1.05 and 1.01 | locus YJL115W, strain asf1, active compounds read low 0.966 | locus YJL129C, strain trk1, active compounds read low 0.977 | locus YJL134W, strain LCB3, active compounds read low 1.01 | locus YJL154C, strain vps35, active compounds read low 0.964 | locus YJL164C, strain tpk1, active compounds read low 1 | locus YJL166W, strain qcr8, active compounds read low 0.953 | locus YJL168C, strain set2, active compounds read low 1.02 | locus YJL187C, strain SWE1 (second series), active compounds read low 1.03 | locus YJL187C, strain SWE1, active compounds read low 0.98 | locus YJR043C, strain POL32, active compounds read low 1.02 | locus YJR066W, strain TOR1, active compounds read low 1.02
